Our source for the binding signal values is publication PMC7862700, “An all-to-all approach to the identification of sequence-specific readers for epigenetic DNA modifications on cytosine”.

What all share (test): DAPPL (digital affinity profiling via proximity ligation, sequencing); 10 mM Tris-HCl pH 7.5, 50 mM NaCl, 1 mM DTT, 4% glycerol, room temperature, 30 min; GST-TFs on glutathione beads, 16-mer random dsDNA library, 0.1% formaldehyde crosslink after washing; high values mean tight binding
One assay concerns the target T1, FLI1 (Homo sapiens, UniProt Q01543 1-452).
T1 sequence: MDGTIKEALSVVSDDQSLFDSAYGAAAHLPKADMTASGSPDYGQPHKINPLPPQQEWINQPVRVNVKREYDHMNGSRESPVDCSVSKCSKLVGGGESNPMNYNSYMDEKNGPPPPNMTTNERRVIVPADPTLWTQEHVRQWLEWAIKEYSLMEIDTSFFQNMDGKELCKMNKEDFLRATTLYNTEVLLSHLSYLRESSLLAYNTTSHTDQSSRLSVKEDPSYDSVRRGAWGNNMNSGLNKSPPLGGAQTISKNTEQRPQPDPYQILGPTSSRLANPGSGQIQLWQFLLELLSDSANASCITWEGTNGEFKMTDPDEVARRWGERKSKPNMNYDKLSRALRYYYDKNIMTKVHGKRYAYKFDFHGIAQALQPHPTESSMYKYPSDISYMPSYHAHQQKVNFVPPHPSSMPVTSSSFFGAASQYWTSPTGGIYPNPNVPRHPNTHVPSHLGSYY
The note with it: protein: recombinant; tags: N-terminal GST; dsDNA, one strand shown. The procedure, abridged:
(§1)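 Pools were built from human transcription factors expressed in yeast as GST fusions, captured on glutathione beads and DNA-barcoded, along with a tag-only sample. Incubation with 200 nmole of a 16-mer random double-stranded DNA library lasted 30 min at room temperature in Tris/NaCl/DTT/glycerol buffer, and was followed by washing, 0.1% formaldehyde crosslinking, proximity ligation, PCR amplification and Illumina NextSeq500 sequencing. Binding signal is the quotient of each hexamer's read frequency for a factor and its frequency for the tag-only sample.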

For another assay, the target named is T2, ELK1 (Homo sapiens, UniProt P19419 1-428).
T2 sequence: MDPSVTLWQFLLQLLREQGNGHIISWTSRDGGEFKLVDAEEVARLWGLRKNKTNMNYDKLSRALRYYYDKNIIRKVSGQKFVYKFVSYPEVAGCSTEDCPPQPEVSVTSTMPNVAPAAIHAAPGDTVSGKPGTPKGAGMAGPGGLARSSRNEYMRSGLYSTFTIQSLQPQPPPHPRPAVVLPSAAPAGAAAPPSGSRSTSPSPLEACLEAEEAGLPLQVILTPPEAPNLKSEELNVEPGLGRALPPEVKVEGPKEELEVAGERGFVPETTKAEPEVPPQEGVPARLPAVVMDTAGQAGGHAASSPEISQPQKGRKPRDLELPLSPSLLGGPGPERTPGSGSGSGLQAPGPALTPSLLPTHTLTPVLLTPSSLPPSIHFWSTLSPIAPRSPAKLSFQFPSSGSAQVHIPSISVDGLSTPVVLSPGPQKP
Conditions: protein: recombinant; tags: N-terminal GST; dsDNA, one strand shown. The procedure, abridged: as §1

A further assay addresses T3, GABPA (Homo sapiens, UniProt Q06546 1-454).
T3 sequence: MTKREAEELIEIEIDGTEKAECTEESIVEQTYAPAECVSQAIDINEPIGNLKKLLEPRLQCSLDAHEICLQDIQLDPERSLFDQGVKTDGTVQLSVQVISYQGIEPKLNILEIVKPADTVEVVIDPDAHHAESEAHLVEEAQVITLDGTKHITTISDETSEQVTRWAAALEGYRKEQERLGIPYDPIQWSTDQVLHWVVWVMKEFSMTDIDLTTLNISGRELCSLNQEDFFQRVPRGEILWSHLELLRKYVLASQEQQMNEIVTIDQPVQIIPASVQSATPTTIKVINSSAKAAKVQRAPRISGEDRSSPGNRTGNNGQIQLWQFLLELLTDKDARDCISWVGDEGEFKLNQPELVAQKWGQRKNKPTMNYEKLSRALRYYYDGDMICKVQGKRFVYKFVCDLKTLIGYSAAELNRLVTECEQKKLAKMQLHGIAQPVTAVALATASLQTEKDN
The note with it: protein: recombinant; tags: N-terminal GST; dsDNA, one strand shown. Summed up:
as §1

The target in another assay is T4, ERG (Homo sapiens, UniProt P11308 1-479).
T4 sequence: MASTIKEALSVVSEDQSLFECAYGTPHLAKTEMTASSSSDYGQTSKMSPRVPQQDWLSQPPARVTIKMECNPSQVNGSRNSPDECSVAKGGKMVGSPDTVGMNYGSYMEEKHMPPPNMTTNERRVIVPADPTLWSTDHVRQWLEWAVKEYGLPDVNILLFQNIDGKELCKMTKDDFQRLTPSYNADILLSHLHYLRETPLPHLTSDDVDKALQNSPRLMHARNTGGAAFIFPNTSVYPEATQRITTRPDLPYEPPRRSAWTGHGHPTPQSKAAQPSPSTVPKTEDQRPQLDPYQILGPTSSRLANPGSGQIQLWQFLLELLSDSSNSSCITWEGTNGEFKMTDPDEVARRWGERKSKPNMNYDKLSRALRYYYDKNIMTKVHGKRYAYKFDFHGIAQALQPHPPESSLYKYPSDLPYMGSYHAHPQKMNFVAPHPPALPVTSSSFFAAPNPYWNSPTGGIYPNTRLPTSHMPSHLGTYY
The note with it: protein: recombinant; tags: N-terminal GST; dsDNA, one strand shown. The procedure, abridged:
as §1

The target in another assay is ELF1 (Homo sapiens, UniProt P32519 1-619). Conditions: protein: recombinant; tags: N-terminal GST; dsDNA, one strand shown. The procedure, abridged: as §1
ELF1, sequence (P32519 whole entry): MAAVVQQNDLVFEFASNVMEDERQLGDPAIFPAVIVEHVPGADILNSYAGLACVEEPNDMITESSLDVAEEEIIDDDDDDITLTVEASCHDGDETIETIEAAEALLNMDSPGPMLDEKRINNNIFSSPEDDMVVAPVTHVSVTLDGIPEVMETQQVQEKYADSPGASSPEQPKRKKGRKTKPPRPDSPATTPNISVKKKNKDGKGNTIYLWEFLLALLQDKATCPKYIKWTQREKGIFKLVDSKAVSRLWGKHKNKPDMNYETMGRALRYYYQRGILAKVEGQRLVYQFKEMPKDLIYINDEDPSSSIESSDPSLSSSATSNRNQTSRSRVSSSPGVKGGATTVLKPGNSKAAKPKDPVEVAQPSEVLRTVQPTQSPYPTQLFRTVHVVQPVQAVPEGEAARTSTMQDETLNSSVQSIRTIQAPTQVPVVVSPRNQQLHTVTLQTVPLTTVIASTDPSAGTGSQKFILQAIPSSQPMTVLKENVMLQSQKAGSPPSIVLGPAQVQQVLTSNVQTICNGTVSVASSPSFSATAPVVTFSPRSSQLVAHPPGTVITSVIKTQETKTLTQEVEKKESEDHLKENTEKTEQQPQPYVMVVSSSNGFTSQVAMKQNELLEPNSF
The target of a further assay is T5, EHF (Homo sapiens, UniProt Q9NZC4 1-300).
T5 sequence: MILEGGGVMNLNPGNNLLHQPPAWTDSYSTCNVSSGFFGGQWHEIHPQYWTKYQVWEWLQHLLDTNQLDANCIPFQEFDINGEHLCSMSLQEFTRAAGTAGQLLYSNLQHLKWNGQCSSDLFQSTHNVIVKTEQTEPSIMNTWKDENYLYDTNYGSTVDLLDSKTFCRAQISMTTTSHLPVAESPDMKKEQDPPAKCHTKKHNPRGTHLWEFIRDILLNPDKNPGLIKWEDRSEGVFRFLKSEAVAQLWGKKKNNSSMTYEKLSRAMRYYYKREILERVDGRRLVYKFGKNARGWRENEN
The note with it: protein: recombinant; tags: N-terminal GST; dsDNA, one strand shown. Summed up: as §1

The target of the next assay is SPI1 (Homo sapiens, UniProt P17947 1-270). Conditions: protein: recombinant; tags: N-terminal GST; dsDNA, one strand shown. Summed up:
as §1

The next assay deals with SPIB (Homo sapiens, UniProt Q01892 1-262). The note with it: protein: recombinant; tags: N-terminal GST; dsDNA, one strand shown. Summed up: as §1
SPIB, sequence (Q01892 whole entry): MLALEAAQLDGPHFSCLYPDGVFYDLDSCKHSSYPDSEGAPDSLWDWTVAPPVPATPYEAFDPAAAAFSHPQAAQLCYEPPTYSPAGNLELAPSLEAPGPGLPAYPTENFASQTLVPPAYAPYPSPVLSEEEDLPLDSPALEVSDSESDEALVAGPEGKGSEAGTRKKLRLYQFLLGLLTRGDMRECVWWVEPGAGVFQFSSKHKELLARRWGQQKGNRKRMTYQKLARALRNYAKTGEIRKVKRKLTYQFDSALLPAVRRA
Another assay concerns the target T6, ELK3 (Homo sapiens, UniProt P41970 1-407).
T6 sequence: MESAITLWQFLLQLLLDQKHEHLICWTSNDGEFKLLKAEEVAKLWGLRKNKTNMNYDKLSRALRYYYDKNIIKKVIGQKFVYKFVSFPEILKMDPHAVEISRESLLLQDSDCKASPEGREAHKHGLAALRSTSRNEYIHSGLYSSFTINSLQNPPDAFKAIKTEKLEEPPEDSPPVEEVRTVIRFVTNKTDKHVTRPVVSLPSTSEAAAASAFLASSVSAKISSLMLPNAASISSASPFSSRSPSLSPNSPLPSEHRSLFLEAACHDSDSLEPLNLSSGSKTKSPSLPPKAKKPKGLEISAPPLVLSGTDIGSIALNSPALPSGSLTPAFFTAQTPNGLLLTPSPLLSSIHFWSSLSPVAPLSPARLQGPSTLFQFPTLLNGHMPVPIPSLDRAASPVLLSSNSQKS
Conditions: protein: recombinant; tags: N-terminal GST; dsDNA, one strand shown. The procedure, abridged:
as §1

The target of another assay is T7, FEV (Homo sapiens, UniProt Q99581 1-238).
T7 sequence: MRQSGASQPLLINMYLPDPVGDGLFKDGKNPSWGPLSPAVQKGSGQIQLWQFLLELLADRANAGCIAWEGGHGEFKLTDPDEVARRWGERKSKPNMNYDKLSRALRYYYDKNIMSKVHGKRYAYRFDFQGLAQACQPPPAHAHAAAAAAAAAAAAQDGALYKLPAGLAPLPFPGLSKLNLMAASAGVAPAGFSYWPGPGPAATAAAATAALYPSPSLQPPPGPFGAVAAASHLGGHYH
The note with it: protein: recombinant; tags: N-terminal GST; dsDNA, one strand shown. The procedure, abridged: as §1

In a further assay the target is ETV5 (Homo sapiens, UniProt P41161 1-510). Conditions: protein: recombinant; tags: N-terminal GST; dsDNA, one strand shown. The procedure, abridged:
as §1

A further assay has as its target HSF1 (Homo sapiens, UniProt Q00613 1-529). The note with it: protein: recombinant; tags: N-terminal GST; chain copies: 3; dsDNA, one strand shown. Summed up: as §1
The target of the next assay is T8, SPIC (Homo sapiens, UniProt Q8N5J4 1-248).
T8 sequence: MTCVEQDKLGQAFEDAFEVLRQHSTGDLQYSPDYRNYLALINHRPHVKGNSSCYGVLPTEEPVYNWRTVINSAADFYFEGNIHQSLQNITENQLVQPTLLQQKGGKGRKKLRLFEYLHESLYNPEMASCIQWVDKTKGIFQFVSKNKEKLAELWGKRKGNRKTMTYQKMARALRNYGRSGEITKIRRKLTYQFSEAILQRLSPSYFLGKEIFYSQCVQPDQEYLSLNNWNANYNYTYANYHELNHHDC
The note with it: protein: recombinant; tags: N-terminal GST; dsDNA, one strand shown. Summed up: as §1

Another assay concerns the target ELF4 (Homo sapiens, UniProt Q99607 1-663). The note with it: protein: recombinant; tags: N-terminal GST; dsDNA, one strand shown. Summed up: as §1
The next assay deals with T9, ELK4 (Homo sapiens, UniProt P28324-2 1-405).
T9 sequence: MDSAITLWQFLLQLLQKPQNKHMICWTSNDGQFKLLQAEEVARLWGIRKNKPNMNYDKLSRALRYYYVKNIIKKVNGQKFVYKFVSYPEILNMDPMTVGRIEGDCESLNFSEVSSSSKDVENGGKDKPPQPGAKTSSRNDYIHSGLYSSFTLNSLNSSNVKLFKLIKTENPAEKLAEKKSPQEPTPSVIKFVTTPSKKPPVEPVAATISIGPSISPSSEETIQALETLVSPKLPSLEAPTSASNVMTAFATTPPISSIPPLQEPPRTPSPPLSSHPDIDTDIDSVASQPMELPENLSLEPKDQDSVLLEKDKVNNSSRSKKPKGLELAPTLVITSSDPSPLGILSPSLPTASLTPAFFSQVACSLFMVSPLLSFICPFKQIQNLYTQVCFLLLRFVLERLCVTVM
Conditions: protein: recombinant; tags: N-terminal GST; dsDNA, one strand shown. Summed up:
as §1

The target of another assay is T10, ETV2 (Homo sapiens, UniProt O00321 1-342).
T10 sequence: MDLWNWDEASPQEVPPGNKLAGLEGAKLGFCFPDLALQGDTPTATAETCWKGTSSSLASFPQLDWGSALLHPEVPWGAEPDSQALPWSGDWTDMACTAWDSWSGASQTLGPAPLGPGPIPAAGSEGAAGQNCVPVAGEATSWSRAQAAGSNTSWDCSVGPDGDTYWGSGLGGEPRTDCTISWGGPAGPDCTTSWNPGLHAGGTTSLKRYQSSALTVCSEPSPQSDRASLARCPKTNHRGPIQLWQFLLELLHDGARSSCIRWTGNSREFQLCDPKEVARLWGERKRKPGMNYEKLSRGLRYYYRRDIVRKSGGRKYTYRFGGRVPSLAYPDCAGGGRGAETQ
The note with it: protein: recombinant; tags: N-terminal GST; dsDNA, one strand shown. Summed up: as §1

For the next assay, the target named is T11, ELF3 (Homo sapiens, UniProt P78545 1-371).
T11 sequence: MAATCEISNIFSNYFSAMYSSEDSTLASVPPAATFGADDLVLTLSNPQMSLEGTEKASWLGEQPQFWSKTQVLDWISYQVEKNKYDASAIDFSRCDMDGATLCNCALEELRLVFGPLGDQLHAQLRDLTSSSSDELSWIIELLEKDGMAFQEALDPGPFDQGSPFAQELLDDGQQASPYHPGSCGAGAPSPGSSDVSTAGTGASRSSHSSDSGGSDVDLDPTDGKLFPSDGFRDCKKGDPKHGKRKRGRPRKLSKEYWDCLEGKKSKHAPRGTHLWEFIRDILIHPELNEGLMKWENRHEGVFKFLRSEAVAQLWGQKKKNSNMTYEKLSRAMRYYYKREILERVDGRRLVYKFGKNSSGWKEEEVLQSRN
Conditions: protein: recombinant; tags: N-terminal GST; dsDNA, one strand shown. Summed up: as §1

Another assay concerns the target CRX (Homo sapiens, UniProt O43186 1-299). The note with it: protein: recombinant; tags: N-terminal GST; dsDNA, one strand shown. The procedure, abridged:
as §1

A further assay has as its target ETV1 (Homo sapiens, UniProt P50549 1-477). Conditions: protein: recombinant; tags: N-terminal GST; dsDNA, one strand shown. The procedure, abridged: as §1

CRX, sequence (O43186 whole entry): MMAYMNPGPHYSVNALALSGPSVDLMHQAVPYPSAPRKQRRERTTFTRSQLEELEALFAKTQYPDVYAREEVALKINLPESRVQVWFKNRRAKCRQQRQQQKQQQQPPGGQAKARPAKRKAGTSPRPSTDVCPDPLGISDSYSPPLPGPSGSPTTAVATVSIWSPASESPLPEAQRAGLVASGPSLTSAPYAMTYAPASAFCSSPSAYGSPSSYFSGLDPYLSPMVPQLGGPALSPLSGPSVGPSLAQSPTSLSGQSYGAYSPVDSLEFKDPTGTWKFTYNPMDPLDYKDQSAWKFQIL
HSF1, sequence (Q00613 whole entry): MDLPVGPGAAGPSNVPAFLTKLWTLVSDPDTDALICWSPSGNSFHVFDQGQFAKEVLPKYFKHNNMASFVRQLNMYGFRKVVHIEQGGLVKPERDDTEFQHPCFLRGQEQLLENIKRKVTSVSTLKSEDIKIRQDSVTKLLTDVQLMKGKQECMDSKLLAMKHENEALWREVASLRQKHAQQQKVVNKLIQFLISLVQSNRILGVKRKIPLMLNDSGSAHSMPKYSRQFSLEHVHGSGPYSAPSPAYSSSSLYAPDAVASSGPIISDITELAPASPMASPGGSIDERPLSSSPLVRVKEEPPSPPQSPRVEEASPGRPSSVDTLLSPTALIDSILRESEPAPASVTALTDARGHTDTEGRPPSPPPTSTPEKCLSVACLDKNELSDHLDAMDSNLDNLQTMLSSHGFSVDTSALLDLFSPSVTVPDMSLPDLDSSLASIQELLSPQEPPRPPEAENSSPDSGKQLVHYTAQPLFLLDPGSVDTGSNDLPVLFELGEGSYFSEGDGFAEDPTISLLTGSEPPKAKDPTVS
ELF4, sequence (Q99607 whole entry): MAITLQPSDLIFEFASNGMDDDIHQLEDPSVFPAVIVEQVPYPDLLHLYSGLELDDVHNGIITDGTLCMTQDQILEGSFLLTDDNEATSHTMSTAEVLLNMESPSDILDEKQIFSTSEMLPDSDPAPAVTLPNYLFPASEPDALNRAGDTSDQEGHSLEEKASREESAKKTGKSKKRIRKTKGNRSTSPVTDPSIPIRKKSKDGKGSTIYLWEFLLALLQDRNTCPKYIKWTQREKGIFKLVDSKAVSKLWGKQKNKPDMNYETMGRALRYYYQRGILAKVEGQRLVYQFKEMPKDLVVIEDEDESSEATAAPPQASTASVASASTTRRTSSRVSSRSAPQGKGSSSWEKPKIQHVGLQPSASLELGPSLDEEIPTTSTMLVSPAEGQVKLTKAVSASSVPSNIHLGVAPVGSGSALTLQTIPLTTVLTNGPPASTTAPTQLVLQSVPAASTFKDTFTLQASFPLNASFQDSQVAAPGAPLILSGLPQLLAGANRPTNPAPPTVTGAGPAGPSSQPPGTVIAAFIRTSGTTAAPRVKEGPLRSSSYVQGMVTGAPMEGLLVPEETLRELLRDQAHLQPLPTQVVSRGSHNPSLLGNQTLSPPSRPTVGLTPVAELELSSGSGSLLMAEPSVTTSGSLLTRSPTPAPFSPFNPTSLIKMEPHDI
ETV5, sequence (P41161 whole entry): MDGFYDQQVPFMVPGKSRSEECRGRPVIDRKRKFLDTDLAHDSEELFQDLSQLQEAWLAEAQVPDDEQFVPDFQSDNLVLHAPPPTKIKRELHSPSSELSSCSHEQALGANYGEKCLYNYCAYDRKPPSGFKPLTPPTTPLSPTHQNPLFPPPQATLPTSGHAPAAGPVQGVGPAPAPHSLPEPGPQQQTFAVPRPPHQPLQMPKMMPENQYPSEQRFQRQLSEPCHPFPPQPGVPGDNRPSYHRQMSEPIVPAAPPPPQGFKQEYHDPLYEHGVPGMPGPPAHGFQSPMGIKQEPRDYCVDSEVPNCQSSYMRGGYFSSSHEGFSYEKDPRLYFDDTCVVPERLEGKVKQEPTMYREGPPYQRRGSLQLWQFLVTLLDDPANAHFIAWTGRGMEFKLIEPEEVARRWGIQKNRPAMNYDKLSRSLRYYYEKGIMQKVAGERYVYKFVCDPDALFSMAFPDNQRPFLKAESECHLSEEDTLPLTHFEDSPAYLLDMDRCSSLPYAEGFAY
ETV1, sequence (P50549 whole entry): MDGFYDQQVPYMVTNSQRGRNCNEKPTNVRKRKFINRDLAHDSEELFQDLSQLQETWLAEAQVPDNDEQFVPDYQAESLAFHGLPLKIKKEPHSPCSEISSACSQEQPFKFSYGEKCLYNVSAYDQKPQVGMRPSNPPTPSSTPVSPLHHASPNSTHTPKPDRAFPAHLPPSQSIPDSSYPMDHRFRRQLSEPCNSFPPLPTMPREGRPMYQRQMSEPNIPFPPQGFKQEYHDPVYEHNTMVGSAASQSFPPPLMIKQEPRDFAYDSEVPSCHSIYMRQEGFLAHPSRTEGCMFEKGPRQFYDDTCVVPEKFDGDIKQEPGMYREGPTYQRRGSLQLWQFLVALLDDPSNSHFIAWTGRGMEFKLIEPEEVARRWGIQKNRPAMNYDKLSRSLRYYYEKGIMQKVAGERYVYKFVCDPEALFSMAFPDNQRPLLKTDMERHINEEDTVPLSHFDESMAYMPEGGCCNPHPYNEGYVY

Consider ATATTT, for which the binding signal was 1.6 fold enrichment (6-mer frequency, TF over GST control) with FLI1; 1.54 fold enrichment (6-mer frequency, TF over GST control) with ELK1; 1.55 fold enrichment (6-mer frequency, TF over GST control) in the assay with GABPA; 1.53 fold enrichment (6-mer frequency, TF over GST control) with ERG; 1.55 fold enrichment (6-mer frequency, TF over GST control) with ELF1; 1.56 fold enrichment (6-mer frequency, TF over GST control) with EHF. Moreover, the binding signal is 1.43 fold enrichment (6-mer frequency, TF over GST control) in the assay with SPI1; 1.51 fold enrichment (6-mer frequency, TF over GST control) in the assay with SPIB; 1.47 fold enrichment (6-mer frequency, TF over GST control) in the assay with ELK3; 1.47 fold enrichment (6-mer frequency, TF over GST control) with FEV; 1.54 fold enrichment (6-mer frequency, TF over GST control) in the assay with ETV5; 1.52 fold enrichment (6-mer frequency, TF over GST control) with HSF1. For the same sequence, the binding signal in the assay with SPIC is 1.45 fold enrichment (6-mer frequency, TF over GST control); with ELF4, 1.53 fold enrichment (6-mer frequency, TF over GST control); in the assay with ELK4, 1.81 fold enrichment (6-mer frequency, TF over GST control); in the assay with ETV2, 1.55 fold enrichment (6-mer frequency, TF over GST control); with ELF3, 1.54 fold enrichment (6-mer frequency, TF over GST control); with CRX, 1.6 fold enrichment (6-mer frequency, TF over GST control). Besides, the binding signal with ETV1 is 1.56 fold enrichment (6-mer frequency, TF over GST control).
